Screens: PubChem BioAssay, several laboratories
CYP2C9 inhib: blocks human cytochrome P450 2C9; CYP2C9 Supersomes, luciferin-H conversion, luminescence; P11712; AID 777; inhibition, % at 5 µM; hit rate 20% among 96,000;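 active = blocking of liver enzyme CYP2C9 beyond about 50% at 5 µM, limit read from the data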
Target sequence (P11712 whole entry, looked up): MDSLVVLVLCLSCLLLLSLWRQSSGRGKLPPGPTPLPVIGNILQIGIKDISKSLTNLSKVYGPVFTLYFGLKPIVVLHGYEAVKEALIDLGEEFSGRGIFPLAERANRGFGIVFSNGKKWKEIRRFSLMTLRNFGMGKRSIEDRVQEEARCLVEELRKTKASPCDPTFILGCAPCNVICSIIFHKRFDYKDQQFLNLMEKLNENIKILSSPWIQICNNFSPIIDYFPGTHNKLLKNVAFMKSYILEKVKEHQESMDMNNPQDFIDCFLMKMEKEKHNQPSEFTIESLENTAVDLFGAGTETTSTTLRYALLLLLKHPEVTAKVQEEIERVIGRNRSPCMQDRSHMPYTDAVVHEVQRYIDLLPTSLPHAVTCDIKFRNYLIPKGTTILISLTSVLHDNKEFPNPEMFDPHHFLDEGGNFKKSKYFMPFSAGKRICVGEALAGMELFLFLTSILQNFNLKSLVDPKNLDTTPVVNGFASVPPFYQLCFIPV
CYP2C19 inh: inhibitors of human CYP2C19 | P33261 | CYP2C19 Supersomes, luciferin-H EGE luminescence, 30 min | inhibition, % at 5 µM | hit rate 21% among 96,000;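 active = CYP2C19 inhibition above a set limit at 5 µM in the primary screen, cut at about 50% in these data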
EphB4 antag: antagonists of human EphB4-ephrin-B2 interaction; EphB4 LBD / TNYL-RAW-Alexa532 peptide, fluorescence polarization; AID 720; hit rate 0.15% among 97,000; inhibition, % at 7 µM;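 active = inhibition above the screen-wide mean inhibition plus 3 SD, cut at about 15% in these data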
CYP2C9 act: activators of human CYP2C9. activation factor at 5 µM. hit rate 1.4% among 96,000. recombinant CYP2C9, luciferin-H conversion, luminescence; active compounds read high; factor 1 = untreated enzyme, 0 = blocked. AID 1024;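 active = activation factor of 2 or more for CYP2C9 at a 5 µM dose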
CYP2C19 act: increases human CYP2C19 enzyme activity. AID 1025. activation factor at 5 µM. recombinant CYP2C19, luciferin-H EGE luminescence; active compounds read high; 0 = fully inhibited enzyme, 1 = untreated enzyme. P33261. 96,000 tested, under 10 active;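 active = activation factor of at least 2 at 5 µM in the primary screen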
Numbers stand for hits; – = inactive; · = not tested or not shown. Shown are actives, neighbours in structure and some others; about 27% of the full set was active somewhere.

SMILES | CYP2C9 inhib | CYP2C19 inh | EphB4 antag | CYP2C9 act | CYP2C19 act
Cn1cc(S(=O)(=O)Nc2ccc(F)cc2F)c(=O)n(C)c1=O | – | – | – | – | –
Cc1ccc(NC(=O)CSCC#N)cc1 | – | – | – | – | –
O=C(NCc1cccnc1)c1cccc(NC(=O)c2ccco2)c1 | · | · | – | · | ·
Cc1ccc(S(=O)(=O)CCCS(=O)(=O)c2ccc(C)cc2)cc1 | – | 52 | – | – | –
CCOC(=O)N1CCC(N2CC34C=CC(O3)C(C(=O)Nc3ccc(C)cc3)C4C2=O)CC1 (stereo not drawn) | – | – | – | – | –
CCCn1cnc2cc(NCc3ccccn3)ccc21 | – | – | · | – | –
COc1cccc(OC)c1C(=O)N1CCN(Cc2ccccc2C)CC1 | 74.5 | 79.0 | – | – | –
Cc1ccc(NC(=O)c2cccc(OCc3c(C)noc3C)c2)c(C)c1 | 88.5 | 81.1 | – | – | –
CCSc1nnc(NC(=O)c2ccc(Br)s2)s1 | 57 | – | – | – | –
CN(C)c1ccnc(N(Cc2ccccc2)Cc2ccccc2)c1C#N | 95.0 | 96.2 | – | – | –
O=S(=O)(c1ccc(Cl)c(Cl)c1)N1CCc2nc3ccccc3n2CC1 | – | – | – | – | –
COc1cccc(NC(=O)C(OC(=O)/C=C/c2ccc3c(c2)OCO3)c2ccccc2)c1 (stereo not drawn) | 69 | – | – | – | –
CCOc1cc(S(=O)(=O)NCc2ccc3c(c2)OCO3)c(C)cc1C | 91.1 | 85.6 | – | – | –
COc1cccc(NC(=S)NNC(=O)c2ccccc2OC(F)F)c1 | 64.2 | – | – | – | –
Cc1ccc2[nH]c(=O)c(CN(Cc3ccco3)C(=O)c3ccncc3)cc2c1 | 96 | 100 | · | – | –
O=C(N/N=C/c1cn(-c2ccccc2)nc1-c1ccccc1)c1ccco1 | – | – | – | – | –
CC(=O)OC(C)(C)C#CCN1CCCC1 | – | – | – | – | –
CCc1c(C(=O)Nc2ccc(OC)c(Cl)c2)[nH]c(C)c1C(C)=O | – | – | – | – | –
O=C(CSc1nc2c(c(=O)n1-c1ccc(Br)cc1)SCC2)Nc1nccs1 | – | 61.1 | – | – | –
O=C(Oc1cc(-c2ccccc2)no1)c1ccc(Cl)cc1 | – | – | – | – | –
CCN(Cc1nc2ccccc2c(=O)[nH]1)Cc1cc(=O)oc2cc(OC)ccc12 | 52 | – | – | – | –
Cc1ccc(S(=O)(=O)N2CCc3ccccc3C2CN2C(=O)c3ccccc3C2=O)cc1 (stereo not drawn) | – | 71.3 | – | – | –
Cc1cc(Cl)ccc1Oc1ncnc2oc(-c3ccccc3)cc12 | – | – | – | – | –
CN1CCN(C(=O)Cn2c(=O)oc3cc(S(=O)(=O)NCc4ccccc4)ccc32)CC1 | 50 | – | – | – | –
CCn1c(NC(=O)c2cccs2)c(-c2cccs2)c(=O)c2ccccc21 | 93 | – | – | – | –
SMILES | CYP2C9 inhib | CYP2C19 inh | EphB4 antag | CYP2C9 act | CYP2C19 act
O=C1C2C(C(=O)N1Cc1cccnc1)C1C=CC2C12CC2 (stereo not drawn) | – | 66 | – | – | –
O=C(O)c1cccc(C(=O)Nc2cccc(NC(=O)C3CCCO3)c2)c1 (stereo not drawn) | – | 62 | · | – | –
COc1ccc(S(=O)(=O)NCCc2ccccc2)cc1 | – | 95.3 | – | – | –
CCn1c(CNc2ccccc2Cl)nnc1SCC(=O)OC1CCCCC1 | – | 70.1 | – | – | –
CC1CCC(NC(=O)CC2Oc3ccccc3NC2=O)CC1 (stereo not drawn) | – | – | – | 2.3 | –
N/C(=N\OC(=O)CCc1ccccc1)c1cccc(Br)c1 | – | – | – | – | –
CSc1nc2ccc3nc(NC(=O)c4cccs4)sc3c2s1 | – | – | – | – | –
O=S(=O)(N[C@@H]1C[C@H]2CC[C@@H]1C2)c1cccs1 | – | – | – | – | –
CC(C)CC(c1nnnn1C1CCCC1)N1CCN(C(=O)c2ccco2)CC1 (stereo not drawn) | – | – | – | – | –
CN1CCN(C(=O)c2ccc(CN3CCOCC3)cc2)CC1 | – | – | – | – | –
O=C(CCCCCn1c(=S)[nH]c2ccccc2c1=O)N1CCOCC1 | – | – | – | – | –
O=C(NCC(=O)N(c1cccnc1)C(C(=O)NC1CCCCC1)c1cccnc1)c1ccco1 (stereo not drawn) | – | – | – | – | –
N#Cc1ccc(-c2ccc(Cl)cc2)nc1SCC(=O)c1cccc(Cl)c1 | – | – | – | – | –
COc1cc(C)ccc1OCCCOc1cc(C)ccc1Cl | · | · | – | · | ·
CCOC(=O)Cn1c(=O)oc2cc(S(=O)(=O)N3CCN(c4ccccn4)CC3)ccc21 | – | – | – | – | –
Cc1csc2nc(CNC(=O)c3ccco3)cn12 | – | – | – | – | –
Cc1cc(C)n(C(=O)c2cc3sccc3[nH]2)n1 | – | – | · | – | –
Cc1cccc(-c2nc(CS(=O)CC(=O)N3CCc4ccccc4C3)c(C)o2)c1 (stereo not drawn) | – | – | – | – | –
O=C1CC(c2cccs2)c2cc3c(cc2N1)OCO3 (stereo not drawn) | – | 67.1 | – | – | –
CCOC(=O)C1CCCN(Cc2nc(N)nc(Nc3ccc(Cl)cc3)n2)C1 (stereo not drawn) | 67 | 63 | – | – | –
CCOC(=O)N1CCN(CC(=O)Nc2c(C(=O)OC)[nH]c3ccccc23)CC1 | – | – | – | – | –
Cc1ccc2c(c1)cc(CN(CCc1ccccc1)C(=O)N1CCOCC1)c1nnnn12 | 64 | 53 | – | – | –
Cc1nc2ccccc2c(=O)n1NC(=O)c1c(O)c2ccccc2n(C)c1=O | – | – | · | – | –
COc1ccc2cc(CN(CC3CCCO3)S(=O)(=O)c3ccccc3Cl)c(=O)[nH]c2c1 (stereo not drawn) | 99 | 58 | – | – | –
C=C(C)c1ccc(C(C)(C)NC(=O)NCc2ccco2)cc1 | 81 | 90 | – | – | –
SMILES | CYP2C9 inhib | CYP2C19 inh | EphB4 antag | CYP2C9 act | CYP2C19 act
COc1ccc(CCNc2oc(COc3ccc(F)cc3)nc2C#N)cc1 | 70.4 | 52.7 | – | – | –
CC1(C)CC(NS(=O)(=O)c2ccccc2)CC(C)(C)N1 | – | – | – | – | –
Cc1nn(-c2ccccc2)c(C)c1NC(=O)c1ccc(S(=O)(=O)N2CCCC2)cc1 | 57.3 | – | – | – | –
O=S(=O)(Nc1nc2ccc(S(=O)(=O)N3CCCCC3)cc2s1)c1ccccc1 | 99.3 | – | – | – | –
CCC1(C)Cc2c(sc3[nH]c(=O)[nH]c(=O)c23)CS1 (stereo not drawn) | – | – | – | – | –
CC1=Nc2ccccc2/C1=C\c1nc(-c2ccccc2)oc1O | 95 | – | – | – | –
Cc1cccc(CSC2=NCCN2C(=O)C2CC2)c1 | – | 80 | – | – | –
CCc1cc2ccccc2nc1SCC(=O)N1CCN(C(=O)c2ccco2)CC1 | 80 | 83 | · | – | –
CCOC(=O)c1c(-c2ccccc2)nc2ccc(Cl)cn12 | – | – | – | – | –
CS(=O)(=O)N1CCN(C(=O)c2ccccc2F)CC1 | – | 57.4 | – | – | –
Cn1c(C(=O)N2CCCC(C(=O)N3CCN(C(=O)c4ccco4)CC3)C2)cc2sccc21 (stereo not drawn) | – | – | – | – | –
CC(C)CNS(=O)(=O)c1ccc2c(c1)OCCO2 | – | – | – | – | –
CC1=NN(C(=O)Cc2ccc([N+](=O)[O-])cc2)C(O)(c2ccccc2)C1 (stereo not drawn) | – | 59 | – | – | –
COc1c(S(=O)(=O)N2CCCC2)ccc(Cl)c1Cl | – | 88.5 | – | 2.4 | –
O=C(COc1ccc(Br)cc1CO)Nc1ccccc1F | 67 | 95 | – | – | –
ONC=Nc1cccc2nonc12 | – | – | – | – | –
O=C(Nc1ccc2c(c1)OCO2)C1CCN(S(=O)(=O)Cc2ccccc2)CC1 | 55 | – | – | – | –
